In all, about 330,000 compounds went through this assay and about 590 (0.18%) were called active.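 The calls were made as follows: active = superoxide response under a set limit, about three screen SD below normal (cut at about 65% in these data); inactive = the rest.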 The sample as a whole holds a higher share of actives than the screen did.
Experiment: yeast aging ROS inhibitors as calorie-restriction mimetics – HTS, primary screen (AID 2690);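 also: yeast aged for seven days with compound at 30 °C before DHE staining; 100% = average MFI of all compound-treated wells on the plate with controls excluded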
Details: S. cerevisiae aged cells, superoxide DHE fluorescence; at 10 µM; stronger effect = lower value

Superoxide response (% of plate mean), inactive:
O=C(NCCCNC(=O)NC1CCCCC1)NC1CCCCC1 106%, CN(C)c1ccc(C=NCCc2ccc(S(N)(=O)=O)cc2)cc1 82.2%, Cc1c2cn[nH]c(=O)c2c(C)n1Cc1ccc(F)cc1 86.5%, COc1ccc(/C(C)=N/Nc2cc(C(F)(F)F)ccc2Cl)c(OC)c1 87.7%, Cc1ccc(-n2cnc3ncnc(-c4ccccc4)c32)cc1 108%, COc1cc(NS(=O)(=O)c2ccc(NC(=O)CN3C(=O)c4ccccc4C3=O)cc2)ncn1 87.5%, CCCC1NC(=S)NC(C)=C1C(C)=O (centres undefined) 92.8%, C/C(=N\NS(=O)(=O)c1ccccc1)c1c(O)cc(C)oc1=O 102%, O=C(O)c1ccccc1-c1ccccc1C(=O)NCCc1ccccc1 108%, Cc1csc2ncc(C(=O)N(Cc3ccccc3)c3ccccn3)c(=O)n12 92.8%, CCCCOC(=O)Nc1sc2nc(C)cc(C)c2c1-n1cccc1 113%, O=C(NC1CCCC1)C1CC(=O)N(c2ccc(F)cc2)C1 (centres undefined) 96.9%, CNC(=O)c1cc2c(ccc3ccccc32)oc1=N 90%, CCOC(=O)c1c(C)nn(-c2ncccc2NC(=O)CCC(=O)O)c1C 122%, COc1ccc(C(CCNCc2ccccc2F)c2ccc(F)cc2)cc1 (centres undefined) 97%, CCOc1ccc2nc(Cl)c(C3CC(c4ccccc4)=NN3C(=O)c3cccs3)cc2c1 (centres undefined) 75.7%, O=C(NC1CCN(Cc2ccccc2)CC1)c1ccc(Oc2cc(Cl)cc(Cl)c2)o1 87.6%, COc1ccc(-n2nnnc2-c2nc3ccccc3s2)cc1 88.6%, O=C(COc1ccc([N+](=O)[O-])cc1Cl)Nc1ccc2[nH]c(=O)[nH]c2c1 111%, COc1cc(C(=S)N2CCOCC2)cc(OC)c1OC(=O)c1cc([N+](=O)[O-])c(C)c([N+](=O)[O-])c1 113%, Cc1ccsc1C(=O)OCC(=O)NCCc1ccccc1 92.1%, O=C(NCC1CCN(Cc2ccccc2Cl)CC1)Nc1cccc(Cl)c1 103%, C/C(CC(=O)NC(C)c1ccccc1)=N\NC(N)=S (centres undefined) 105%, CCOc1c(N2CCCCC2)c(=O)c1=O 105%, COc1cccc(NC(=S)NCCCN2CCOCC2)c1 96.1%, Cc1cc(C)cc(NC(=O)COC(=O)c2cc(C)oc2C)c1 95.1%, NS(=O)(=O)c1ccc(NC(=O)/C=C/c2ccccc2Cl)cc1 92.5%, COc1ccc(NC(=O)c2cc([N+](=O)[O-])ccc2NC(=O)CNC2CCCCC2C)c(OC)c1 (centres undefined) 111%, O=C(NNC(=O)C1C2CCC(C2)C1C(=O)O)c1ccc(Cl)cc1 (centres undefined) 97.2%, Nc1nnn(CC(=O)N/N=C/c2ccc(O)cc2)n1 92.6%, COc1ccc2[nH]c(=O)c(CNc3ccc(C)c(C)c3)cc2c1 96.3%, Cc1cc2c(C)nc(N/N=C/c3ccccc3)nc2o1 97.9%, CCOc1ccccc1NC(=O)C12CC3CC(C1)CC(c1ccc(C)cc1)(C3)C2 95.5%, O=C(Nc1c(Cl)cccc1Cl)C1CCC1 111%, O=[N+]([O-])c1cc(S(=O)(=O)Nc2cccc(Cl)c2)ccc1N=Nc1c(O)[nH]c2ccccc12 91.3%, COCCC(=O)N1CCC(Oc2ccc(C(=O)NCc3ccon3)cc2)CC1 92%, Cc1cc(CNC(=O)C2CCC(=O)N(CCc3ccc(Cl)cc3)C2)no1 (centres undefined) 101%, OCCC1CN(Cc2cnc(-c3ccccc3)s2)CCN1CCc1ccccc1 (centres undefined) 88.7%, COc1ccccc1C(=O)N1CCNC(=O)C1CC(=O)Nc1ccc(Cl)cc1 (centres undefined) 103%, CCC1(CC)C(=O)C2=C3C1[C@H](C(=O)OC)C=C(C(=O)OC)C[C@H]3[C@H]1C(=O)N(Cc3ccccc3)C(=O)[C@H]1[C@H]2C (some centres undefined) 107%, O=C(NCc1ccc(F)cc1)C1CCC(CNc2c(N3CCOCC3)c(=O)c2=O)CC1 (centres undefined) 96.9%, Cc1cc(NC(=O)CN2C(=O)NC(CCc3ccccc3)C2=O)no1 (centres undefined) 82.4%, CCC(=O)N(C)C(c1ccccc1Cl)c1nnnn1-c1c(C)cccc1C (centres undefined) 107%, CC(=O)NC1=NN(C(C)=O)C(C)(c2ccc(Cl)s2)S1 (centres undefined) 102%, N#Cc1cccc(NC(=O)CN2CCCCCC2)c1 94.7%, O=C(O)CC/C(=N\NC(=O)c1ccc(F)cc1)c1ccc(Br)cc1 97.4%, O=C(Oc1c(-c2ccco2)oc2ccccc2c1=O)c1cccnc1 104%, O=C(Nc1ccncc1)c1ccc([N+](=O)[O-])cc1Cl 103%, CC(=O)NC1=NN(C(C)=O)C(C)(c2ccc(C)cc2)S1 (centres undefined) 108%, Cc1cc2ncn(CCCCOc3ccccc3)c2cc1C 80.1%, O=C(CCS(=O)(=O)c1ccc2c(c1)NC(=O)CS2)NCc1ccccc1Cl 110%, CCOC(=O)CNc1nc(Cl)nc(Nc2ccccc2)n1 114%, COc1cccc(NC(=O)Cn2c3ccc(F)cc3c3nc4n(c(=O)c32)CCS4)c1 82.6%, Cc1ccc(OCC(=O)Nc2ccc(N3CCN(C(=O)c4ccco4)CC3)cc2)c(C)c1 100%, Cc1ccc(NC(=O)CN2CCC3(O)CCCCC3C2c2ccc3c(c2)OCO3)c(C)c1 (centres undefined) 95%, COc1ccc(NS(=O)(=O)c2ccc(O)c(C(=O)OCC(=O)NC3CCCCC3)c2)cc1 93.5%, Cc1ccc2c(cnn2C(=O)CCC(=O)NC2CCCC2)c1 96.7%, Cc1cccc2c1cnn2C(=O)CCC(=O)NC1CCCCC1 82.7%, CCN(CC)S(=O)(=O)c1cc([N+](=O)[O-])ccc1NNC(=O)Nc1ccccc1 101%, COc1ccc([N+](=O)[O-])cc1-c1nc2ccccc2nc1-c1ccccc1 99.1%, Cc1c(NC(=O)CSCc2ccccc2)cccc1C(=O)O 116%, COc1ccc(C(C)C)cc1S(=O)(=O)Nc1ncn[nH]1 87.8%, N=C1C(=O)OCC1c1ccccc1NC(=O)CN1CCCCC1 (centres undefined) 110%, Cc1ccccc1N1CCN(S(=O)(=O)c2ccc3ccccc3c2)CC1 95.3%, COc1ccc(Nc2nc(NCc3ccco3)nc(N/N=C/c3ccccc3Cl)n2)cc1 99.5%, O=C1CCCCC1C(=O)c1ccccc1 (centres undefined) 88.5%, O=C(NC(=S)Nc1ccccc1N1CCCCC1)c1ccc(F)cc1 98.2%, O=[N+]([O-])c1ccc2nc(-c3ccccn3)[nH]c2c1 98.5%, CC1(C(=O)NCCc2c[nH]c3ccccc23)C=CC2(CCCCC2)N1C(=O)c1ccccc1 (centres undefined) 93.9%, CN(C)c1ccc(/C=N/NC(=O)C(O)c2ccc(Br)cc2)cc1 (centres undefined) 110%, CCC(C(=O)OCC(=O)Nc1c(Cl)cc(Cl)cc1Cl)c1ccccc1 (centres undefined) 101%, CC(=O)c1ccc(N2CCN(C(=O)c3ccc4nc[nH]c4c3)CC2)cc1 112%, COc1ccc(OC)c(NC(=O)Cc2cccs2)c1 102%, COC(=O)c1ccc(OCC(=O)NC(C)(C)C)cc1 102%, O=C(NNC(=O)c1cc(S(=O)(=O)N2CCCCC2)ccc1Cl)c1ccccc1O 95.4%, COc1ccc2c(c1)OC(O)(C(F)(F)C(F)F)CC2=O (centres undefined) 82.7%, CCN(CC)c1nc(-c2ccccc2)cc(C(F)(F)F)c1C#N 87%, CC1CC(C)CN(C(=O)CSc2ccsc2[N+](=O)[O-])C1 (centres undefined) 155%, O=C(CSc1nc2[nH]c(=O)[nH]c(=O)c2s1)Nc1cccc(F)c1 94.1%, Cc1ccc(N2CCN(S(=O)(=O)c3ccc(F)cc3)CC2)c(C)c1 106%, Cc1ccc(-c2nc(CS(=O)CC(=O)NC3CCCC3)c(C)o2)cc1 (centres undefined) 108%, Cc1ccc(-c2noc(CNC(=O)c3ccoc3C)n2)cc1 85%, CSCCC(NS(=O)(=O)c1ccccc1F)C(=O)N1CC=C(c2ccccc2)CC1 (centres undefined) 105%, CC1(C)CC(=O)C=C(c2cccc3c2Oc2ccccc2S3)C1 109%, Cc1cc(NS(=O)(=O)c2ccc(NC(=O)c3cccc(OC(F)F)c3)cc2)nc(C)n1 103%, O=C(Nc1ccc(Br)cn1)c1ccc([N+](=O)[O-])o1 118%

Superoxide response (% of plate mean), active:
Cc1cc(C(F)F)n2nc(C(=O)Nc3ccc(S(=O)(=O)NC45CC6CC(CC(C6)C4)C5)cc3)nc2n1 62.8%, NC(=O)Cc1ccc2c(c1)[nH]c1ccccc12 40.8%, CN1CCN(c2cc3c(cc2F)c(=O)c(C(=O)O)cn3CCF)CC1 60.4%, Cc1ccc(C23CC4CC(CC(C(=O)NCC(=O)O)(C4)C2)C3)cc1 62.1%, O=C(Nc1ccc(Br)cn1)c1ccc([N+](=O)[O-])cc1Cl 64.7%, COc1ccc(C2=NN(c3nc4ccccc4s3)C(=O)C2)cc1 51%, CSc1sc(C(=O)NNC(=O)c2ccc(Cl)cc2)c2c1C=CCC2 61.9%, O=C(CSCc1ccccc1)Nc1ccccc1 42.6%

Source: PubChem BioAssay AID2690 (NMMLSC, 2010)
